Screening data: PubChem BioAssay, several laboratories
Only some compounds are listed: those with a hit (about 3.7% of all), similar ones and a draw of the others.
BoNT A protease: blocks Botulinum neurotoxin A light chain protease; 360,000 tested, 0.17% active; multiplex microsphere protease substrate cleavage, flow cytometry; inhibition, % at 10 µM; note: plate controls were buffer without enzyme for full effect and enzyme alone for no effect
Anthrax LF inh2: anthrax lethal factor protease inhibition; P15917; multiplex microsphere protease cleavage assay, LF; inhibition, % at 10 µM; 360,000 tested, 0.12% active; AID 588501; note: plate controls were buffer without enzyme for full effect and enzyme alone for no effect
Target sequence (P15917 whole entry, looked up): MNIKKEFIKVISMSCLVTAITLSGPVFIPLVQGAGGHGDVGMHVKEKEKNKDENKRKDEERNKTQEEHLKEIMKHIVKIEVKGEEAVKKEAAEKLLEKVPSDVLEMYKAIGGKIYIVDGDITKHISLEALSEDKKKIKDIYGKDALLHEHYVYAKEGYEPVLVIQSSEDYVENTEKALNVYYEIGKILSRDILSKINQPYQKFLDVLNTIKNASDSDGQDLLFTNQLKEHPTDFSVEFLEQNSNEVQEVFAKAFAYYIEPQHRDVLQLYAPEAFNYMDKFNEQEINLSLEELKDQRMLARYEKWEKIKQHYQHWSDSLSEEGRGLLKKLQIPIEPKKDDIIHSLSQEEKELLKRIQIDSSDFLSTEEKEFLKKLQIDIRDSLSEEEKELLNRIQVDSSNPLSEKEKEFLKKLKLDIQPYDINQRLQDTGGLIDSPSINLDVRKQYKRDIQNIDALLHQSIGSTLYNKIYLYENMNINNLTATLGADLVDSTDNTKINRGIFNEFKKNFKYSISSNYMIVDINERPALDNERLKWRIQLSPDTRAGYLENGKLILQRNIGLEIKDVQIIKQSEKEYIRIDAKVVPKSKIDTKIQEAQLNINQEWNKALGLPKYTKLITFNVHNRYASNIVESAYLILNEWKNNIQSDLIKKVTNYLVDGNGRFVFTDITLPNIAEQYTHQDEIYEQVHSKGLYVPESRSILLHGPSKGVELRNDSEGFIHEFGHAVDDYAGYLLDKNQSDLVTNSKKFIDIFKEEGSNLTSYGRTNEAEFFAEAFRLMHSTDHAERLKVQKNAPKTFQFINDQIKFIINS
MazF activator: MazEF (E. coli) toxin RNase activation. P0AE70. FAM/BHQ RNA-DNA oligo cleavage fluorescence, 5 h. activation, % at 20 µM. 350,000 tested, 0.32% active. AID 504720; in the data active = activation above about 50%
BoNT-F LC inh: blocks Botulinum neurotoxin F light chain protease. Multiplex microsphere protease cleavage assay, flow cytometry. inhibition, % at 10 µM. 360,000 tested, 0.22% active. AID 588497; in the data active = inhibition above about 35%, passing the limit was not always enough; inconclusive = no clear call, values can overlap the other calls; note: plate controls were buffer without enzyme for full effect and enzyme alone for no effect
Autofluor counter: compound fluorescence in toxin protease inhibitor counterscreen; fluorescence intensity (concentration not given with the values); 360,000 tested, 3.1% active; AID 624483; compound autofluorescence counterscreen, microsphere flow cytometry; active compounds read high; in the data active = fluorescence intensity above about 16000; inconclusive = no clear call, values can overlap the other calls
Starred values were filed as active, the others as inactive; ? = inconclusive; / = no result shown; + = active, no number. Cut-off read from the data, not from the text of the source, unless noted: active = inhibition above about 30%; inconclusive = no clear call, values can overlap the other calls; inactive = below that.

SMILES	BoNT A protease	Anthrax LF inh2	MazF activator	BoNT-F LC inh	Autofluor counter
O=[N+]([O-])c1ccc(CSc2ccc(S(=O)(=O)N3CCCCCC3)cn2)cc1	-0.3	-3.1	-2.0	0.9	5435
CC1CCN(CC(=O)N2CC(=O)Nc3ccccc32)CC1	?	1.1	-2.1	-1.1	22135*
COc1ccc(CN(Cc2ccccn2)C(=O)CN2C(=O)C(C)Oc3ccccc32)cc1 (stereo unspecified)	-1.3	-2.0	-1.4	-2.2	22997*
COc1ccc(C2C(=O)N(C3CCCCC3)CC(=O)N2Cc2ccco2)cc1 (stereo unspecified)	?	-5.2	3.3	2.7	20572*
CN(N=Cc1ccc([N+](=O)[O-])cc1)c1ccccn1	-0.3	-8.0	+	-2.0	4035
CCN(CC)S(=O)(=O)c1cccc(-c2nnc(SCC(=O)NC3CCCCCC3)n2N)c1	1.7	-3.1	-4.9	2.2	22076*
O=C(Nc1cccnc1)C1(c2ccc(Cl)cc2)CCCC1	?	-10.9	-0.5	16.4	16176*
Fc1ccc(C(c2nnnn2CCc2ccccc2)N2CCCc3ccccc32)cc1 (stereo unspecified)	-1.9	-6.3	-1.5	-33.3	5148
Oc1ccc(N=Nc2ccc3c(c2)OCCO3)c2ncccc12	-2.5	-9.1	9.7	-25.5	2881
Cc1csc(NC(=O)C2CCN(C(=O)c3ccccc3C)CC2)n1	-0.3	-1.3	4.1	2.5	4158
Cc1nc2ncccn2c1-c1csc(Nc2ccccc2)n1	3.7	0.5	1.2	37.7*	2512
Cn1cccc1/C=C1\CCC/C(=C\c2cccn2C)C1=O	5.9	1.3	863.0*	-4.4	6318
CCOC(=O)Cc1cc(=O)c2c(=O)n(-c3ccccc3)[nH]c2[nH]1	2.2	-1.7	-10.4	2.0	22135*
CC(=O)NCCOC(=O)Nc1cccnc1	0.5	-0.1	-1.0	-3.2	5709
Cc1ccc2nc(/C(C#N)=C\c3cc(C)n(-c4cccc([N+](=O)[O-])c4)c3C)[nH]c2c1	?	-3.2	13.9	-4.8	16239*
CCN1C(=O)CSc2ccc(C(=O)NCc3ccco3)cc21	1.5	-0.5	2.7	4.3	16140*
O=C(O)c1cc(NCc2ccccc2C(F)(F)F)ccc1N1CCOCC1	?	-0.2	-14.2	-1.6	22050*
CCCCNC(=O)c1nc(C2CCN(S(=O)(=O)c3ccccc3C(F)(F)F)CC2)oc1-c1ccccc1	-0.1	-8.6	/	-2.2	5453
COc1ccc(CN2C(=O)CCC2(C)c2nnnn2-c2ccc3c(c2)OCCO3)cc1 (stereo unspecified)	-0.5	-6.5	/	-16.3	6163
COCCOC(=O)C1=C(C)N=C2SCCC(=O)N2C1c1cccc(Br)c1 (stereo unspecified)	-3.1	0.6	3.6	-5.5	17065*
Cc1cc(NC(=O)CSc2nc3ccsc3c(=O)n2Cc2ccccn2)n[nH]1	-0.1	-3.7	1.9	0.8	16535*
CCOc1nc(-c2ccccc2Cl)ccc1C#N	-1.5	-3.4	1.8	-4.2	20479*
CC(=O)Nc1ccc(S(=O)(=O)NCc2ccc(C)cc2)cc1	0.0	-0.4	7.7	3.4	4322
CN(C(=O)c1ccccc1)C(=O)c1ccccc1	-0.2	-5.4	5.5	3.4	3843
COc1ccccc1Cc1c(C(C)(C)C)nc2ccc(C)cn12	1.9	-8.6	/	3.8	5966
SMILES	BoNT A protease	Anthrax LF inh2	MazF activator	BoNT-F LC inh	Autofluor counter
O=S1(=O)CC/C(=N\O)c2ccccc21	?	-0.2	-2.4	-5.8	23882*
c1ccc2oc(-c3ccc(Nc4nc(N5CCOCC5)nc(N5CCOCC5)n4)cc3)nc2c1	0.1	0.0	-46.4	4.2	3503
CC(C)[C@H](N)c1nnc(SCc2ccc(Cl)cc2)o1	-2.0	-4.7	-3.9	-5.2	25032*
Cc1ccccc1C1=NCC(=O)N(CC(=O)N2CCCCC2)c2sc(C)c(C)c21	?	0.3	0.5	-2.2	22255*
CCn1c(SCC(=O)N2CCCCC2C)nc2ccsc2c1=O (stereo unspecified)	0.8	-3.4	10.5	16.3	7945
O=C(NCCCN1CCOCC1)c1cc(S(=O)(=O)N2CCCCC2)ccc1Cl	-0.4	-3.3	5.6	-3.7	4155
Cc1ccc(S(=O)(=O)NC(=O)C2(C)CCN2C(=O)Cc2cccs2)nc1 (stereo unspecified)	0.5	-1.3	/	5.7	3800
